About 83,000 compounds went through this panel and 20% of them were active in at least one assay; those are over-represented in the sample as a whole.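 Treatment: one concentration, 48 hours, 96-well format. Scoring: percent growth, with anything below 10 considered active.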 Values without a mark were called inactive. Activity calls are given as the source filed them.

The assay relates to HOP-62 NSCLC. Briefly: NCI-60 one-dose screen, 48 h (100 = growth as untreated, 0 = no growth, -100 = all killed). The following applies: 10 µM unless noted.
`O=C(NN1C(=O)/C(=C/C=C/c2ccc([N+](=O)[O-])o2)SC1=S)c1ccccc1O`: the growth was -53.5% (active).
Next, `COc1ccc(-c2nc3cc(C)ccc3n2CC(=O)N=Nc2c(O)[nH]c3ccc(Cl)cc23)cc1`: -50.4% (active).
For `COC1=C[C@]23CCC(=O)N2CCc2cc4c(cc2[C@@H]3[C@@H]1OC(=O)[C@H](C)O)OCO4`, the growth is 46.6%.
As for `Cc1sc2c(c1C)C(c1ccc(Cl)cc1)=N[C@@H](CC(=O)NCCCCCNC(=O)COc1ccc(C3CCC(=O)NC3=O)cc1)c1nnc(C)n1-2` (stereo partly specified), the figure is 16%; as for `N/C(=N\c1nc2ccccc2s1)NC(=O)Nc1ccc(Cl)cc1Cl`, -77% (active).
As for `CC1=C(C#N)C2=NNCC(c3ccccc3)=NN2C(c2ccccc2)=C1`, the figure is 85.6%.

The record behind these values is PubChem BioAssay (NCI).
